Source: article PMC13494018

B1: d3r1_design_ppi_175_dldesign_0_cycle1_af2pred (protein)
chain: GSAATLAATAAKLAVKSAKKEMEEAKKNPETGPERLEKYAEILEKAAKDAKATGTAEAKEAAKEAEKEAKKAKEEAKKLK
B2: d3r1_design_ppi_230_dldesign_0_cycle1_af2pred (protein)
chain: TLAESALKALKVIGKAAVEVAKELGEEVYKKVKKEVEKLLKEVESASPEERAKLAAEAAKKMQKKLEELEKLLKEKKKK
B3: d3r1_design_ppi_130_dldesign_0_cycle0_af2pred (protein)
chain: SASEKANNELAAKLAVESAKKYLEEAEKLEKEDKEKAKKLLKEIAEKAEAGVKAFADSPEAPELKKLAEEAKAKIEEI
B4: d8r1_design_ppi_92_dldesign_0_cycle1_af2pred (protein)
chain: ERERERAAIRALLATVDAEYAKAAKEGPEAADAGIERVAAAAAAAGALGPDTASAGRFAVGVYRTLAEKVKAAWAA
B5: d3r1_design_ppi_121_dldesign_0_cycle1_af2pred (protein)
chain: MKALEEAKKAAEKVKKLAKEAKELGDEETAKGLKEMEEEIKKLYKKAKEDPSKAEEYAEIAKKIAEIAKKHYEESKKKLEKEKE
B6: d3r1_design_ppi_25_dldesign_0_cycle1_af2pred (protein)
chain: SMAAKSAELRAESRRESILAAARQFAAENPAQGPRALAKAEELVAKAKEFAAATKDPAEAAAFAAQQAEEFRAYLAALEAEAA
B7: d3r1_design_ppi_121_dldesign_0_cycle0_af2pred (protein)
chain: DEALKTAEKAAKEVEELAKEAKEAGDEETAKGLEEMLEKIKELLEKAKKDPSKAKEYAKTAEAIAKVAKKNYEESLKKLKEEKE
B8: d3r1_design_ppi_79_dldesign_0_cycle0_af2pred (protein)
chain: MTDEEIAKKLIEVAKKAKEEAEKKLKDDPEKVKKVKEIAEEAIKEAKKDPKKGPEALQKAAEEMEKLVKE
B9: d8r1_design_ppi_568_dldesign_0_cycle1_af2pred (protein)
chain: AARHLALAIRGVLKADDAGDAEAAAKAKALLAKAAAALAAGDEAAAKAYATQAAAVADPAYAPVAEAVAAAAAA
B10: d3r1_design_ppi_135_dldesign_0_cycle1_af2pred (protein)
chain: GSLEEYEKLLAENSKLAVEKATKAAKEEVKKKGTEEAAKEATKRLEALAKALKSSGFKGTKEEAEKAKEAAKKLEKEAKKIAK
B11: d8r1_design_ppi_1354_dldesign_0_cycle1_af2pred (protein)
chain: SRAAAAKAFGKAAVEQLKKLAKAAGAEEARKLAKQLQADFAAFAAAVPEVAAEFKAAAEAAKKAAEEVAKEQEAKAAAAAAA
B12: d3r1_design_ppi_123_dldesign_0_cycle0_af2pred (protein)
chain: SENDKITLEQAKKLLEKEAKRAAEVAEKIDKEKAKKIKKYAEEALKKGKLTELAKAVKKVSEELEKYEKKLKEEEEKA
B13: d3r1_design_ppi_36_dldesign_0_cycle1_af2pred (protein)
chain: EEERLKEAEETYKKLLEELYKESLKEIEEAAKKGPEAAKKALEKAKAEFDEYEKGLLPEYAKEVKEKLEKEAEKLIKKAK
B14: d3r1_design_ppi_123_dldesign_0_cycle1_af2pred (protein)
chain: DPAVETTKANGKALLTKVAKEAAEVAAKIDPAKAKEITDYAAKALKAGDVTEIAKAVKKVSEELEKYKKELEKKEKEA
B15: d3r1_design_ppi_237_dldesign_0_cycle0_af2pred (protein)
chain: TPLEQLGKLVKEAKKAAKEAKELIKKGKAKEAAKLAREAAKKQIEKAKKIGEEYPEAKASAEAAAAYIEALAKEVEKEAKAAEA
B16: d8r1_design_ppi_860_dldesign_0_cycle0_af2pred (protein)
chain: DEAYELAAEALARASELRAAAAAARAARGAAGVAEAAALDAEAVRVLEEAAKKLKALGSGLGKNLEAAARRLAERAAAATAAARA
B17: d8r1_design_ppi_427_dldesign_0_cycle0_af2pred (protein)
chain: MSRIAAWVIAAISAAATDPAEADKVAARAAEEALANPEKADEALALAAETARAAGLDAATVDAAVARIRALVAAL
B18: d3r1_design_ppi_168_dldesign_0_cycle1_af2pred (protein)
chain: ANKEEAKKAATEGQDAMAELRALKKEGGDPEEIKKAGDKAIESYEKAGELDPSIKERADKMIEAAKKLTEEGIKASKEK
B19: d3r1_design_ppi_53_dldesign_0_cycle1_af2pred (protein)
chain: ASEADRAQVRAEGMAEALKLRAEAAAPLLSPEAVAEIKALAEKMAADPENRDAYYAAAVALLDAALAAAKA

Target: VTCN1, Q7Z7D3
Sequence (Q7Z7D3 whole entry): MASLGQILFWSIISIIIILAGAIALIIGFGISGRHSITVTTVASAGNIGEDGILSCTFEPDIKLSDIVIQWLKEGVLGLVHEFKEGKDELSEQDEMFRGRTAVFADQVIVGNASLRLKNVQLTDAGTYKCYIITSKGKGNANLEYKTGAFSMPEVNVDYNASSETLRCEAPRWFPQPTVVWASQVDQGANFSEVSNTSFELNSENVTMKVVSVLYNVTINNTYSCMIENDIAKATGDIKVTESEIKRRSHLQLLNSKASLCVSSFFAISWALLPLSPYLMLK

Binding in a display sort, inactive:
B1 not found, B2 not found, B3 not found, B5 not found, B6 not found, B7 not found, B8 not found, B10 not found, B12 not found, B13 not found, B14 not found, B15 not found, B18 not found, B19 not found

Target: PDL1, Q9NZQ7
Sequence (Q9NZQ7 whole entry): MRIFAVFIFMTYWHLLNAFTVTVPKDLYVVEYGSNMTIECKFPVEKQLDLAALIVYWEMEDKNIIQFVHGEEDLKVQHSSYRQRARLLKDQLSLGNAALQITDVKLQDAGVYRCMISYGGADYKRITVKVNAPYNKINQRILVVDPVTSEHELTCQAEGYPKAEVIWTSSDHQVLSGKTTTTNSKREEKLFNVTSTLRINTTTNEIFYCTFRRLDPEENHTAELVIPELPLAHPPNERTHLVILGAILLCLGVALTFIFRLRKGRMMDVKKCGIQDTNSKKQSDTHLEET

Binding in a display sort, inactive:
B4 not found, B9 not found, B11 not found, B16 not found, B17 not found
